According to PubChem BioAssay (NCATS):
Records with an inconclusive call do not appear. A call without a number means that no potency is given here. The source made the active and inactive calls. Calls follow the shape of the dose curve; as a rule, active = well fitted curve in the direction sought with a large enough effect; inconclusive = small, poorly fitted or top-dose-only effect, or another doubt; inactive = no such curve, though single readings can be large; an effect the other way counts as inactive or inconclusive.

How the values were obtained:
[1] = qHTS assay to identify small molecule inhibitors of chordoma cells - UCH-1 (AID 1259355); also: nearly all actives have a fitted effect of over 55% in size
How it was run: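 800 cells/well, overnight attach; compounds pinned at 15 concs, then auranofin/camptothecin/doxorubicin/rubitecan/topotecan combo added; 48hr 37 C, 5% CO2; CellTiter-Glo, 30min RT, luminescence.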

[2] = qHTS assay to identify small molecule inhibitors of chordoma cells - UCH-2 (AID 1259356); also: series mostly up to about 46 µM
[3] = qHTS Screen of the MIPE 4.0 Collection Against Ewings Sarcoma (TC32) (AID 1259256); also: potency is read from the fitted curve at half-maximal effect; nearly all actives have a fitted effect of over 45% in size
How it was run: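 After a 4 h attachment period in RPMI/5% FBS, cells were pin-dosed with test compounds; DMSO served as negative and 9.2 uM bortezomib (final) as positive control. Luminescent CellTiter-Glo signal at 48 h defined viability.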

| SMILES | Potency [1] | Potency [2] | Potency [3] |
| --- | --- | --- | --- |
| NC(=O)CN1CC(O)CC1=O (centres undefined) | inactive | inactive | – |
| C=C[C@@H]1CN2CCC1C[C@H]2[C@H](O)c1ccnc2ccccc12 (some centres undefined) | – | – | 18.7 µM (active) |
| c1ccc(C2(c3ccccc3)CC2C2=NCCN2)cc1 (centres undefined) | inactive | inactive | – |
| C1CCC(NC2CCCCC2)CC1 | – | inactive | – |
| C[C@]12CCC(=O)C(O)=C1CC[C@@H]1[C@H]3CCC(=O)[C@@]3(C)CC[C@@H]12 | inactive | inactive | – |
| CC[N+]1(CCOC(=O)C(O)(c2ccccc2)c2ccccc2)CCCCC1 | inactive | inactive | – |
| COC(C)(C)CCCC(C)C/C=C/C(C)=C/C(=O)OC(C)C (centres undefined) | inactive | inactive | – |
| CC(Cc1ccc(O)cc1)NCC(O)c1cc(O)cc(O)c1 (centres undefined) | inactive | inactive | – |
